Among the test systems are SR leukemia; RPMI-8226 leukemia; OVCAR-8 ovarian; OVCAR-5 ovarian; OVCAR-4 ovarian; SK-OV-3 ovarian; OVCAR-3 ovarian; HS 578T breast; NCI/ADR-RES ovarian; IGROV1 ovarian.
Holding throughout (test): NCI-60 one-dose screen, 48 h (100 = growth as untreated, 0 = no growth, -100 = all killed)
Conditions in all cases: 10 µM unless noted

Molecules are shown by their SMILES. Compounds without any hit were thinned out: in the full panel of roughly 83,000, 20% have a hit.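 Note: values are percent growth. 100 is the growth of untreated cells, values between 100 and 0 indicate rising inhibition; between -100 and 0 indicates cell death.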 A number with no mark means an inactive call. The source made the active and inactive calls. The calls were made as follows: active = growth percent below 10; inactive = the rest.

As for `O=c1[nH]c2ccccc2cc1-c1nnc(Cc2ccccc2)o1`, the growth with SR leukemia was 31.6%; in the experiment with RPMI-8226 leukemia it was 15.3%; in the experiment on OVCAR-8 ovarian it was 57.8%; in the experiment on OVCAR-5 ovarian, 120%; in the experiment on OVCAR-4 ovarian, 61.3%; with SK-OV-3 ovarian, 92.8%. In addition, the figures for the growth in the experiment on OVCAR-3 ovarian, with HS 578T breast and in the experiment with NCI/ADR-RES ovarian were 69.6%, 90.1% and 89.8%, respectively.

On to `O=c1[nH]c(-c2cn(-c3ccc(Cl)cc3)nn2)nc2ccccc12`, for which the growth with SR leukemia was 80.4%; in the experiment on RPMI-8226 leukemia, 83.5%; with OVCAR-8 ovarian it was 48.5%; with OVCAR-5 ovarian, 102%; in the experiment with OVCAR-4 ovarian, 36%; in the experiment with SK-OV-3 ovarian, 38.9%. Besides, the growth with OVCAR-3 ovarian is 85.4%; in the experiment on HS 578T breast it was 37%; in the experiment with NCI/ADR-RES ovarian, 63.9%.

With `Nc1ccc(S(=O)(=O)c2ccc(Cl)cc2)cc1`, the growth with SR leukemia is 112%; in the experiment on RPMI-8226 leukemia, 101%; in the experiment on OVCAR-8 ovarian it was 107%; in the experiment on OVCAR-5 ovarian, 90.1%; with OVCAR-4 ovarian, 110%; in the experiment with SK-OV-3 ovarian it was 109%. In addition, the growth was 98.8% with OVCAR-3 ovarian, 96% in the experiment with HS 578T breast and 95.2% in the experiment on NCI/ADR-RES ovarian.

As for `Cc1cccc2cc(/C=C/C(=O)/C=C/c3ccc(Cl)cc3)c(=O)[nH]c12`, the growth with SR leukemia is 0.572% (active); in the experiment on RPMI-8226 leukemia, 6.05% (active); in the experiment on OVCAR-8 ovarian, 21.8%; with OVCAR-5 ovarian, 84.8%; in the experiment with OVCAR-4 ovarian, 58%; in the experiment with SK-OV-3 ovarian, 91.5%. Besides, the values for the growth with OVCAR-3 ovarian, in the experiment on HS 578T breast and in the experiment with NCI/ADR-RES ovarian were 13.9%, 50.9% and 94.8%, respectively.

As for `CCOC(=O)C1=C(C)NC(=O)NC1c1ccc(OCC(=O)N/N=C/c2ccc(Cl)cc2)cc1` (centres undefined), the growth is 68.7% in the experiment on SR leukemia; 90.1% with RPMI-8226 leukemia; 95.2% with OVCAR-8 ovarian; 87.9% in the experiment with OVCAR-5 ovarian; 95.1% in the experiment on OVCAR-4 ovarian; 88.9% with SK-OV-3 ovarian. The growth with OVCAR-3 ovarian was 99.8%; in the experiment with HS 578T breast, 86.6%; with NCI/ADR-RES ovarian it was 106%.

With `CCNC(=O)C1CCCN1C(=O)C(CCCN=C(N)N)NC(=O)C(CC(C)C)NC(=O)C(CC(C)C)NC(=O)C(Cc1ccc(O)cc1)NC(=O)C(CO)NC(=O)C(Cc1c[nH]c2ccccc12)NC(=O)C(Cc1cnc[nH]1)NC(=O)C1CCC(=O)N1` (centres undefined), the growth is 102% in the experiment on SR leukemia; 33.3% with RPMI-8226 leukemia; 95.9% in the experiment with OVCAR-8 ovarian; 87.3% in the experiment on OVCAR-5 ovarian; 91.3% in the experiment on OVCAR-4 ovarian; 98.2% in the experiment on SK-OV-3 ovarian. Further, the growth with OVCAR-3 ovarian was 125%; in the experiment on HS 578T breast, 81.2%; in the experiment on NCI/ADR-RES ovarian it was 97.8%.

With `CC(Br)C(Br)c1cc2c(cc1Br)OCO2` (centres undefined), the growth in the experiment on SR leukemia is 98.6%; with RPMI-8226 leukemia it was 105%; in the experiment on OVCAR-8 ovarian, 100%; in the experiment on OVCAR-5 ovarian, 98.6%; with OVCAR-4 ovarian it was 105%; in the experiment on SK-OV-3 ovarian it was 84%. The growth is 107% in the experiment on OVCAR-3 ovarian, -96.5% (active) in the experiment with HS 578T breast and 99.1% with NCI/ADR-RES ovarian.

As to `N#Cc1ccc(NC(=O)c2ccc3cccnc3c2O)cc1`, the growth with SR leukemia was 25.6%; with RPMI-8226 leukemia, 23.4%; with OVCAR-8 ovarian, 16%; with OVCAR-5 ovarian, 60.6%; with OVCAR-4 ovarian, 16.5%; in the experiment with SK-OV-3 ovarian it was 19.8%. Besides, the results for the growth with OVCAR-3 ovarian, in the experiment with HS 578T breast and with NCI/ADR-RES ovarian were 26%, 53.8% and 8.81% (active), respectively.

For the compound `O=C1C2=C(C(=O)c3c(O)ccc(O)c31)N(c1cccnc1)Cc1ccccc1O2`, the growth with SR leukemia is -10.1% (active); in the experiment with RPMI-8226 leukemia it was -8.47% (active); in the experiment on OVCAR-8 ovarian it was 2.92% (active); in the experiment on OVCAR-5 ovarian, -39.6% (active); with OVCAR-4 ovarian, -95% (active); with SK-OV-3 ovarian, 53.8%. The growth in the experiment on OVCAR-3 ovarian is -89.5% (active); in the experiment with HS 578T breast it was 26.1%; in the experiment with NCI/ADR-RES ovarian it was 13.4%.

For the compound `COC1=CC(c2ccc[nH]2)=N/C1=C\c1[nH]c(C)c(C(=O)CCCCC(=O)Nc2ccccc2)c1C`, the growth in the experiment on SR leukemia was 44%; in the experiment with RPMI-8226 leukemia, 126%; with OVCAR-8 ovarian, -46.4% (active); in the experiment on OVCAR-5 ovarian, 64.4%; in the experiment on OVCAR-4 ovarian, 54.4%; in the experiment on SK-OV-3 ovarian, 77.5%. The growth in the experiment on OVCAR-3 ovarian is 40.6%; in the experiment on HS 578T breast, 82.2%; in the experiment on NCI/ADR-RES ovarian, 32.9%.

With `Cc1nc(Nc2cccnc2)sc1C(=O)/C=C/c1ccc(Cl)cc1`, the growth in the experiment on SR leukemia was 6.11% (active); in the experiment with RPMI-8226 leukemia, -4.94% (active); in the experiment with OVCAR-8 ovarian, 14.9%; in the experiment with OVCAR-5 ovarian it was 37.3%; in the experiment with OVCAR-4 ovarian, 82.4%; in the experiment on SK-OV-3 ovarian, 81.3%. Besides, the growth with OVCAR-3 ovarian was 7.38% (active); in the experiment on HS 578T breast, 98.9%; with NCI/ADR-RES ovarian, 35.4%.

In the case of `CCNC(=O)CCCCC(=O)c1c(C)[nH]c(/C=C2\N=C(c3ccc[nH]3)C=C2OC)c1C`, the growth is 45.6% in the experiment on SR leukemia; 51.6% in the experiment with RPMI-8226 leukemia; -38.3% (active) in the experiment on OVCAR-8 ovarian; 66.3% with OVCAR-5 ovarian; -59.4% (active) in the experiment with OVCAR-4 ovarian; 57.7% with SK-OV-3 ovarian. The growth in the experiment on OVCAR-3 ovarian was -77.9% (active); in the experiment with HS 578T breast, 54.9%; with NCI/ADR-RES ovarian, 15.4%.

Turning to `O=C(CCCn1c2c(sc3ccccc32)c(=O)n2nnc(-c3ccccc3)c12)NCCc1cnc[nH]1`, the growth with SR leukemia is 55.2%; with RPMI-8226 leukemia, -4.25% (active); in the experiment with OVCAR-8 ovarian, -50.6% (active); in the experiment with OVCAR-5 ovarian, -82.1% (active); with OVCAR-4 ovarian, -92.5% (active); in the experiment with SK-OV-3 ovarian, 5.51% (active). Besides, the growth in the experiment with OVCAR-3 ovarian was -49.7% (active); in the experiment on HS 578T breast, 23.4%; in the experiment on NCI/ADR-RES ovarian, 21.2%.

As to `COc1ccc2c(c1)NC(=O)CN2c1nc(NC2CC2)nc2ccccc12`, the growth in the experiment with SR leukemia is 31.5%; with RPMI-8226 leukemia, 32.7%; in the experiment with OVCAR-8 ovarian, 18.3%; in the experiment on OVCAR-5 ovarian, 44%; with OVCAR-4 ovarian it was 40.3%; with SK-OV-3 ovarian, 23.9%. Besides, the growth is -19.7% (active) in the experiment on OVCAR-3 ovarian, 26.6% in the experiment on HS 578T breast and 5.39% (active) with NCI/ADR-RES ovarian.

Take `CCC1CCc2nc3sc(C(=O)Nc4ccccc4C)c(N)c3cc2C1` (centres undefined): the growth in the experiment with SR leukemia is 12.8%; in the experiment with RPMI-8226 leukemia, 3.92% (active); in the experiment with OVCAR-8 ovarian it was 57.3%; in the experiment with OVCAR-5 ovarian it was 76.5%; in the experiment with OVCAR-4 ovarian, 89%; with SK-OV-3 ovarian, 44.8%. Besides, the growth is 65.3% with IGROV1 ovarian and 18.4% in the experiment on NCI/ADR-RES ovarian.

(Values after PubChem BioAssay (NCI).)
